Measurements taken from PubChem BioAssay (NCATS).
“And” between values parts separate entries of the source, which are not always exact repeats. Equal values may be shown once. Records with an inconclusive call do not appear. The source made the active and inactive calls. Unless noted, calls follow the shape of the dose curve; as a rule, active = well fitted curve in the direction sought with a large enough effect; inconclusive = small, poorly fitted or top-dose-only effect, or another doubt; inactive = no such curve, though single readings can be large; an effect the other way counts as inactive or inconclusive.

How the values were obtained:
[1] = qHTS assay for small molecule activators of the p53 signaling pathway (AID 651743; active = well fitted activation curve with a large enough effect in the signal ratio, not every such curve was filed as active; the % refers to the signal ratio; also: % of control where 0% means no effect); details: HCT-116 p53RE-bla, beta-lactamase FRET ratio, 16 h; activation: stronger effect = higher value
In short: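 HCT-116 p53RE-bla, 4,000 cells/well; 5 h settle; cpd/DMSO 16 h, 37 C; LiveBLAzer B/G 2 h RT; fluorescence intensity.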

[2] = biological target: Tumor necrosis factor (Homo sapiens) (UniProt P01375); test: qHTS assay to identify small molecules that stimulate Tumor Necrosis Factor-alpha (TNF-alpha) secretion (AID 651757; active = well fitted curve in the direction sought with a large enough effect in the signal ratio; the % refers to the signal ratio; also: 0% is about no effect)
Sequence of Tumor necrosis factor (Homo sapiens) (P01375 whole entry, looked up): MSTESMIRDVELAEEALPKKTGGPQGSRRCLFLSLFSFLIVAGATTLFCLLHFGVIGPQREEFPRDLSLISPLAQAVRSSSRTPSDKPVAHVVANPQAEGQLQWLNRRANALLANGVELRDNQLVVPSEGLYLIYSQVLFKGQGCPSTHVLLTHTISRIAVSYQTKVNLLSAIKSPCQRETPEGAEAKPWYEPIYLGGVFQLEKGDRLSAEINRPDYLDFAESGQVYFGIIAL
In short: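 Secreted TNF-alpha from compound-treated THP-1 cells (17 hrs, 37 C) was quantified with a homogeneous time-resolved fluorescence antibody assay.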

[3] = qHTS assay to identify small molecules that stimulate interleukin-8 (IL-8) secretion (AID 651758; active = well fitted activation curve with a large enough effect in the signal ratio; the % refers to the signal ratio; also: 0% is about no effect)
In short: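 THP-1 cells (2000/well) exposed to compound 16 h at 37 C; secreted IL-8 then detected by HTRF with cryptate- and XL665-labelled anti-IL-8 antibody pair after 1-3 h at room temperature.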

[4] = qHTS assay for environmental chemicals that activate the Aryl hydrocarbon Receptor (AhR) signaling pathway (AID 651777); details: 1A2-DRE human hepatoma cells, luciferase, 24 h; activation: stronger effect = higher value; also: % of control where 0% means no effect; nearly all actives have a fitted effect of over 15% in size
In short: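 Luminescence read-out: One-Glo added for 30 min at RT after 24 hr compound treatment (37 C, 5% CO2) of human hepatoma cells expressing a DRE/CYP1A2 promoter–luciferase reporter; increased signal indicates AhR activation.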

[5] = biological target: Peroxisome proliferator-activated receptor alpha (Homo sapiens) (UniProt Q07869); test: qHTS assay for small molecule agonists of the peroxisome proliferator-activated receptor alpha (PPARalpha) signaling pathway (AID 651778); details: PathHunter PPARalpha complementation, chemiluminescence, 6 h; max response: stronger effect = higher value; also: % of control where 0% means no effect
Sequence of Peroxisome proliferator-activated receptor alpha (Homo sapiens) (Q07869 whole entry, looked up, the tested form may be a part): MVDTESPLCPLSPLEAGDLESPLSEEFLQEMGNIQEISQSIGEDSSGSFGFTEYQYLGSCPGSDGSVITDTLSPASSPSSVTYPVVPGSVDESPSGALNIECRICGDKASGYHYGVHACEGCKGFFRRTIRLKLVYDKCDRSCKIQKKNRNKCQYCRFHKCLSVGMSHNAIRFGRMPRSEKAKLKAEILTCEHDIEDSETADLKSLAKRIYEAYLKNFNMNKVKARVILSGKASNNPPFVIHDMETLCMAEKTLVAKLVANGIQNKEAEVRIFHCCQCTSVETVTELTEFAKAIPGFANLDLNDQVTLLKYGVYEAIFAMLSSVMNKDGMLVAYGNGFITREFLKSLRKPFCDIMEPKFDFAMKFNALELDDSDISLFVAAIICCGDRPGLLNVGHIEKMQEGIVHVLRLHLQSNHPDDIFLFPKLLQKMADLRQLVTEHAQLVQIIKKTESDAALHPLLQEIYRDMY
In short: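 Enzyme-fragment complementation assay in which ligand-bound PPARalpha translocates and forms an active enzyme that generates chemiluminescence. Cells were plated overnight, exposed to compound for 6 hr at 37 C, and then given detection reagent for 60 min at room temperature.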

[6] = biological target: Nuclear receptor ROR-gamma (Homo sapiens) (UniProt P51449); test: qHTS assay for small molecule antagonists of the retinoid-related orphan receptor gamma (ROR-gamma) signaling pathway (AID 651802);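 also: CHO cells with doxycycline-induced ROR-gamma expression; % is scaled to controls: 0 for no effect and ±100 for the full control effect; nearly all actives have a fitted effect of over 60% in size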
Sequence of Nuclear receptor ROR-gamma (Homo sapiens) (P51449 whole entry, looked up): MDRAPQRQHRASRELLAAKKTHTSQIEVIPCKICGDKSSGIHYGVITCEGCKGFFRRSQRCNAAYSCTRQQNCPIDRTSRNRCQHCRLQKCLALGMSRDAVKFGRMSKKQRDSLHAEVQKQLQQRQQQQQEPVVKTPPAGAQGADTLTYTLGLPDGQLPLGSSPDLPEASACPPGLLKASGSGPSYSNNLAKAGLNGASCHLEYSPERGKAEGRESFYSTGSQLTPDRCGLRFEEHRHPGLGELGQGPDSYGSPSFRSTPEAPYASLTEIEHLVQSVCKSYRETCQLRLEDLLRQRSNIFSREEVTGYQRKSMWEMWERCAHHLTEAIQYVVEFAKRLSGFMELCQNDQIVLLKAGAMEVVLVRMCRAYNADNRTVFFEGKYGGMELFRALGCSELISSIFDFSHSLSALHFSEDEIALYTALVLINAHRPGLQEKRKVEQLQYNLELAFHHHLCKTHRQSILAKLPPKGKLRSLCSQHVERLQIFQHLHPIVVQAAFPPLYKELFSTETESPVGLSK
In short: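 Antagonism is scored as a fall in luminescence from a RORE-luciferase reporter in CHO cells expressing ROR under a TET-inducible promoter, measured 16hr after doxycycline induction in the presence of compound.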

[7] = qHTS assay for small molecule agonists of the antioxidant response element (ARE) signaling pathway measured by Nrf2-dependant transcriptional activity (AID 720636; active = well fitted curve in the direction sought with a large enough effect in the repeat runs; an effect the other way counts as inactive or inconclusive;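 also: HepG2 cells with an ARE-driven luciferase reporter; % of control where 0% means no effect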)
In short: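 HepG2 ARE-luc reporter line, 1% dialyzed FBS; 6 hr attachment at 37 C, compound pinned in, 16 hr at 37 C/5% CO2; ONE-Glo, 30 min RT, luminescence read.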

[8] = qHTS assay for small molecule antagonists of the retinoid-related orphan receptor gamma (ROR-gamma) signaling pathway - cell viability counter screen (AID 720652; active = well fitted curve in the direction sought with a large enough effect in the repeat runs; an effect the other way counts as inactive or inconclusive;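 also: CHO reporter cells with doxycycline-induced ROR-gamma expression; compound exposure lasted 16 hr before ATP read; % is scaled to controls: 0 for no effect and ±100 for the full control effect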)
In short: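 Cytotoxicity is quantified via intracellular ATP (CellTiter-Glo luminescence) in doxycycline-induced CHO ROR response element-luciferase reporter cells treated with compound for 16 hr at 37 C, 5% CO2.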

[9] = qHTS assay for small molecule agonists of the antioxidant response element (ARE) signaling pathway measured by Nrf2-dependant transcriptional activity - cell viability counter screen (AID 720653; active = well fitted curve in the direction sought with a large enough effect in the repeat runs; an effect the other way counts as inactive or inconclusive; also: % is scaled to controls: 0 for no effect and ±100 for the full control effect); details: ARE-bla HepG2 viability, CellTiter-Glo ATP luminescence, 16 h; max response: stronger effect = lower value
In short: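 ARE-bla HepG2 cells treated with compounds for 16 h at 37C; this counter screen measures viability as intracellular ATP by CellTiter-Glo luminescence after 30 min at room temperature.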

[10] = qHTS assay for cell viability of HEK293 cells (AID 743288); details: ATP luminescence (CellTiter-Glo), 18 h; max response: stronger effect = lower value; also: % is scaled to controls: 0 for no effect and ±100 for the full control effect; nearly all actives have a fitted effect of over 50% in size
In short: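 Environmental chemicals tested in qHTS format against parental HEK293 cells; 18 h treatment, 37 C; read-out ATP luminescence (CellTiter-Glo), 30 min RT development.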

[11] = qHTS assay for cell viability of the p53RE-bla HCT-116 cell line (AID 743292); also: % is scaled to controls: 0 for no effect and ±100 for the full control effect; nearly all actives have a fitted effect of over 55% in size
In short: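 Luminescent ATP quantitation (CellTiter-Glo) served as the viability read-out; reagent was added after 16 h compound exposure at 37 C and read after 30 min at room temperature. Cells: p53RE-bla HCT-116, 4,000 per well.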

[12] = qHTS profiling for inhibitors of Plasmodium falciparum proliferation (AID 504749);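 also: 0% = DMSO vehicle and full inhibition = artemisinin control; nearly all actives have a fitted effect of over 60% in size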; details: P. falciparum in erythrocytes, SYBR Green DNA, 72 h, at 28.7 µM (top of the series)
In short: (§1)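 Readout was DNA-dye fluorescence from lysed cultures, ex 485/em 535 nm. Parasitized red cells had grown 72 h with compound; data scaled between 0.29 uM artemisinin and DMSO wells and corrected using vehicle-only plates.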

3D7 = test: as above; details: P. falciparum in erythrocytes, SYBR Green DNA, 72 h; series mostly up to 28.7 µM
In short: as §1

7G8 = test: as above; details: P. falciparum in erythrocytes, SYBR Green DNA, 72 h; series mostly up to 28.7 µM
In short: as §1

AA1029 = test: as above; details: P. falciparum in erythrocytes, SYBR Green DNA, 72 h; series mostly up to 28.7 µM
In short: as §1

AS120 = test: as above; details: P. falciparum in erythrocytes, SYBR Green DNA, 72 h; series mostly up to 28.7 µM
In short: as §1

ATS189 = test: as above; details: P. falciparum in erythrocytes, SYBR Green DNA, 72 h; series mostly up to 28.7 µM
In short: as §1

ATS95 = test: as above; details: P. falciparum in erythrocytes, SYBR Green DNA, 72 h; series mostly up to 28.7 µM
In short: as §1

C2A = test: as above; details: P. falciparum in erythrocytes, SYBR Green DNA, 72 h; series mostly up to 28.7 µM
In short: as §1

CP185 = test: as above; details: P. falciparum in erythrocytes, SYBR Green DNA, 72 h; series mostly up to 28.7 µM
In short: as §1

CP191 = test: as above; details: P. falciparum in erythrocytes, SYBR Green DNA, 72 h; series mostly up to 28.7 µM
In short: as §1

CP192 = test: as above; details: P. falciparum in erythrocytes, SYBR Green DNA, 72 h; series mostly up to 28.7 µM
In short: as §1

CP194 = test: as above; details: P. falciparum in erythrocytes, SYBR Green DNA, 72 h; series mostly up to 28.7 µM
In short: as §1

CP201 = test: as above; details: P. falciparum in erythrocytes, SYBR Green DNA, 72 h; series mostly up to 28.7 µM
In short: as §1

CP203 = test: as above; details: P. falciparum in erythrocytes, SYBR Green DNA, 72 h; series mostly up to 28.7 µM
In short: as §1

CP211 = test: as above; details: P. falciparum in erythrocytes, SYBR Green DNA, 72 h; series mostly up to 28.7 µM
In short: as §1

CP215 = test: as above; details: P. falciparum in erythrocytes, SYBR Green DNA, 72 h; series mostly up to 28.7 µM
In short: as §1

CP217 = test: as above; details: P. falciparum in erythrocytes, SYBR Green DNA, 72 h; series mostly up to 28.7 µM
In short: as §1

CP237 = test: as above; details: P. falciparum in erythrocytes, SYBR Green DNA, 72 h; series mostly up to 28.7 µM
In short: as §1

CP238 = test: as above; details: P. falciparum in erythrocytes, SYBR Green DNA, 72 h; series mostly up to 28.7 µM
In short: as §1

CP247 = test: as above; details: P. falciparum in erythrocytes, SYBR Green DNA, 72 h; series mostly up to 28.7 µM
In short: as §1

CP250 = test: as above; details: P. falciparum in erythrocytes, SYBR Green DNA, 72 h; series mostly up to 28.7 µM
In short: as §1

CP252 = test: as above; details: P. falciparum in erythrocytes, SYBR Green DNA, 72 h; series mostly up to 28.7 µM
In short: as §1

CP256 = test: as above; details: P. falciparum in erythrocytes, SYBR Green DNA, 72 h; series mostly up to 28.7 µM
In short: as §1

CP260 = test: as above; details: P. falciparum in erythrocytes, SYBR Green DNA, 72 h; series mostly up to 28.7 µM
In short: as §1

CN1[C@H]2CC(OC(=O)[C@H](CO)c3ccccc3)C[C@H]1[C@H]1O[C@H]12 (stereo partly specified)
inactive: activation [1] -1.86% and -3.02% | outcome [2] | outcome [3] | activation [4] -0.0972% and -0.778% | max response [5] -2.4% and 1.32% | Potency [6] | Potency [7] | Potency [8] | max response [9] 0.433% and 4.93% | max response [10] -2.2% and 1.37% | Potency [11] | activity, negative = inhibition ([12]; parasite line A) 1.25% | activity, negative = inhibition ([12]; parasite line B) -7.4% | Potency (3D7) | Potency (7G8) | Potency (AA1029) | Potency (AS120) | Potency (ATS189) | Potency (ATS95) | Potency (C2A) | Potency (CP185) | Potency (CP191) | Potency (CP192) | Potency (CP194) | Potency (CP201) | Potency (CP203) | Potency (CP211) | Potency (CP215) | Potency (CP217) | Potency (CP237) | Potency (CP238) | Potency (CP247) | Potency (CP250) | Potency (CP252) | Potency (CP256) | Potency (CP260)
